Reference: PubChem BioAssay (EPA / NIEHS)
Activity calls are given as the source filed them. Rule for the calls: active = hit-call score of the fitted dose curve at least 0.9, where 1 is the maximum; inactive = score below 0.9.

Legend:
[1] = read-out: Tumor necrosis factor receptor superfamily member 6 (Homo sapiens) (UniProt P25445); assay: LTEA_HepaRG_FAS: Life Technologies and Expression Analysis (LTEA) Assay for Fas cell surface death receptor (FAS) using HepaRG (AID 2283447); conditions: mRNA level, 48 h; actives raise or lower the signal
Outline: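 FAS transcript level was measured by TaqMan qRT-PCR against three housekeeping genes after 48 h chemical exposure. Cells were HepaRG, 0.5% DMSO vehicle, with a top concentration of 100 uM and half-log dilutions over eight points, in duplicate.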

[2] = read-out: Fatty acid synthase (Homo sapiens) (UniProt P49327); assay: LTEA_HepaRG_FASN: Life Technologies and Expression Analysis (LTEA) Assay for Fatty Acid Synthase (FASN) using HepaRG (AID 2283448); conditions: mRNA level, 48 h; actives raise or lower the signal
Outline: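 FASN transcript measured by TaqMan qRT-PCR, normalised to three housekeeping genes, after 48 h chemical exposure of HepaRG cells. Eight-point half-log series from 100 uM in 0.5% DMSO, duplicates; gain or loss fitted against vehicle.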

[3] = read-out: Cyclin Dependent Kinase Inhibitor 1A (CDKN1A), CDKN1A (gene 1026); assay: LTEA_HepaRG_CDKN1A: Life Technologies and Expression Analysis (LTEA) Assay for Cyclin Dependent Kinase Inhibitor 1A (CDKN1A) using HepaRG (AID 2283450); conditions: mRNA level, 48 h; actives raise or lower the signal
Outline: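 Differentiated HepaRG cells in serum-free induction medium, exposed 48 h in duplicate to eight half-log concentrations up to 100 uM in 0.5% DMSO. mRNA measured by TaqMan qRT-PCR, normalized to ACTB, GAPDH, POLR2A; bidirectional fit versus DMSO.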

[4] = read-out: Cyclin D1 (CCND1), CCND1 (gene 595); assay: LTEA_HepaRG_CCND1: Life Technologies and Expression Analysis (LTEA) Assay for Cyclin D1 (CCND1) using HepaRG (AID 2283451); conditions: mRNA level, 48 h; actives raise or lower the signal;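 for AC50: TaqMan qRT-PCR transcript level normalised to ACTB GAPDH and POLR2A housekeeping genes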
Outline: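 Differentiated HepaRG cells exposed 48 h in serum-free induction medium to eight half-log concentrations from 100 uM top, 0.5% DMSO, duplicates. CCND1 mRNA measured by Fluidigm TaqMan qRT-PCR, normalised to ACTB, GAPDH, POLR2A; bidirectional fit.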

[5] = read-out: catalase (CAT), CAT (gene 847); assay: LTEA_HepaRG_CAT: Life Technologies and Expression Analysis (LTEA) Assay for catalase (CAT) using HepaRG (AID 2283452); conditions: mRNA level, 48 h; actives raise or lower the signal
Outline: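 Expression of CAT was quantified by TaqMan qRT-PCR with ACTB/GAPDH/POLR2A normalization after 48 h chemical exposure of HepaRG. Eight-point half-log series, top 100 uM, in 0.5% DMSO; gain or loss fitted against vehicle.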

[6] = read-out: flavin-containing dimethylaniline monooxygenases 3 (FMO3), FMO3 (gene 2328); assay: LTEA_HepaRG_FMO3: Life Technologies and Expression Analysis (LTEA) Assay for flavin-containing dimethylaniline monooxygenases 3 (FMO3) using HepaRG (AID 2283453); conditions: mRNA level, 48 h; actives raise or lower the signal
Outline: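 FMO3 transcript quantified by TaqMan qRT-PCR against three housekeeping genes after 48 h chemical exposure of HepaRG cells. Eight-point half-log series, top 100 uM, 0.5% DMSO vehicle; phenobarbital 1mM induction control; up- or down-regulation fitted.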

[7] = read-out: Cytochrome P450 (CYP1A1), CYP1A1 (gene 1543); assay: LTEA_HepaRG_CYP1A1: Life Technologies and Expression Analysis (LTEA) Assay for Cytochrome P450 (CYP1A1) using HepaRG (AID 2283454); conditions: mRNA level, 48 h; actives raise or lower the signal
Outline: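 Differentiated human HepaRG cells, after 48 h plating, exposed in duplicate for 48 h in serum-free induction medium to 8 half-log concentrations up to 100 uM in 0.5% DMSO. CYP1A1 mRNA by qRT-PCR, normalized to ACTB/GAPDH/POLR2A; bidirectional fit versus DMSO.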

[8] = read-out: CFLAR gene, CFLAR (gene 8837); assay: LTEA_HepaRG_CFLAR: Life Technologies and Expression Analysis (LTEA) Assay for CFLAR gene using HepaRG (AID 2283455); conditions: mRNA level, 48 h; actives raise or lower the signal
Outline: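 Transcript level by qRT-PCR (normalized to ACTB, GAPDH and POLR2A) after 48 h chemical exposure of HepaRG cells, top concentration 100 uM with half-log steps, 0.5% DMSO vehicle, duplicates; fitted bidirectionally against DMSO baseline.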

[9] = read-out: Forkhead box O1 (FOXO1), FOXO1 (gene 2308); assay: LTEA_HepaRG_FOXO1: Life Technologies and Expression Analysis (LTEA) Assay for Forkhead box O1 (FOXO1) using HepaRG (AID 2283456); conditions: mRNA level, 48 h; actives raise or lower the signal
Outline: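 FOXO1 transcript quantified by qRT-PCR after 48 h chemical exposure (top 100 uM, half-log steps, 0.5% DMSO) of HepaRG cells, housekeeping-normalized (ACTB/GAPDH/POLR2A). Changes fitted in both directions relative to vehicle.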

[10] = CEETOX_H295R_TESTO: CeeTox H295R High-throughput Steroidogenesis Assay for Testosterone (TESTO) (AID 2283457); conditions: actives raise or lower the signal;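 note: cells exposed to chemicals for 48 h before medium collection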
Outline: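 H295R adrenal cells, passage ≤10, exposed to chemicals for 48 h. Testosterone in medium measured by MTBE extraction and HPLC-MS/MS against a 7-point standard curve. Bidirectional fit versus DMSO; MTT viability checked in the same wells.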

[11] = read-out: growth arrest and DNA damage 45 (GADD45A), GADD45A (gene 1647); assay: LTEA_HepaRG_GADD45A: Life Technologies and Expression Analysis (LTEA) Assay for growth arrest and DNA damage 45 (GADD45A) using HepaRG (AID 2283458); conditions: mRNA level, 48 h; actives raise or lower the signal
Outline: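 GADD45A expression was measured by TaqMan qRT-PCR against three housekeeping genes (ACTB, GAPDH, POLR2A) after 48 h treatment of HepaRG cells. Eight-point half-log series up to 100 uM in 0.5% DMSO, run in duplicate.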

[12] = read-out: Forkhead box O3 (FOXO3), FOXO3 (gene 2309); assay: LTEA_HepaRG_FOXO3: Life Technologies and Expression Analysis (LTEA) Assay for Forkhead box O3 (FOXO3) using HepaRG (AID 2283459); conditions: mRNA level, 48 h; actives raise or lower the signal
Outline: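 FOXO3 transcript measured by qRT-PCR (normalized to ACTB, GAPDH, POLR2A) after 48 h exposure of HepaRG cells in serum-free induction medium. Duplicates, eight half-log concentrations up to 100 uM, 0.5% DMSO; gain or loss fitted against DMSO.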

[13] = read-out: ABC Transporter (ABCB1), ABCB1 (gene 5243); assay: LTEA_HepaRG_ABCB1: Life Technologies and Expression Analysis (LTEA) Assay for ABC Transporter (ABCB1) using HepaRG (AID 2283460); conditions: mRNA level, 48 h; actives raise or lower the signal
Outline: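 ABCB1 transcript level measured by TaqMan qRT-PCR against three housekeeping genes after 48 h chemical exposure of differentiated HepaRG cells. Top concentration 100 uM, half-log steps, eight points, 0.5% DMSO vehicle; bidirectional fit relative to DMSO.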

[14] = read-out: growth arrest and DNA damage 45 (GADD45B), GADD45B (gene 4616); assay: LTEA_HepaRG_GADD45B: Life Technologies and Expression Analysis (LTEA) Assay for growth arrest and DNA damage 45 (GADD45B) using HepaRG (AID 2283461); conditions: mRNA level, 48 h; actives raise or lower the signal
Outline: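 Differentiated human HepaRG cells in serum-free induction medium exposed 48 h in duplicate to eight concentrations, top 100 uM, half-log steps, 0.5% DMSO. GADD45B mRNA by TaqMan qRT-PCR, normalized to ACTB, GAPDH, POLR2A; bidirectional fit versus DMSO.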

[15] = read-out: ABC Transporter (ABCC3), ABCC3 (gene 8714); assay: LTEA_HepaRG_ABCC3: Life Technologies and Expression Analysis (LTEA) Assay for ABC Transporter (ABCC3) using HepaRG (AID 2283462); conditions: mRNA level, 48 h; actives raise or lower the signal
Outline: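 Differentiated human HepaRG cells exposed 48 h in serum-free induction medium, 0.5% DMSO vehicle, 8-point half-log series to 100 uM in duplicate. ABCC3 mRNA by qRT-PCR, normalised to ACTB, GAPDH, POLR2A; bidirectional fit vs DMSO.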

[16] = read-out: ABC Transporter (ABCB11), ABCB11 (gene 8647); assay: LTEA_HepaRG_ABCB11: Life Technologies and Expression Analysis (LTEA) Assay for ABC Transporter (ABCB11) using HepaRG (AID 2283463); conditions: mRNA level, 48 h; actives raise or lower the signal
Outline: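 ABCB11 transcript levels quantified by TaqMan qRT-PCR against three housekeeping genes after 48 h chemical exposure of HepaRG cultures. Concentrations up to 100 uM in half-log steps, 0.5% DMSO vehicle; both induction and suppression scored.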

[17] = read-out: ABC Transporter (ABCC2), ABCC2 (gene 1244); assay: LTEA_HepaRG_ABCC2: Life Technologies and Expression Analysis (LTEA) Assay for ABC Transporter (ABCC2) using HepaRG (AID 2283464); conditions: mRNA level, 48 h; actives raise or lower the signal
Outline: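 Differentiated HepaRG cells in serum-free induction medium exposed 48 h to eight half-log concentrations up to 100 uM, 0.5% DMSO, in duplicate. ABCC2 mRNA measured by qRT-PCR (TaqMan, Fluidigm), normalized to ACTB, GAPDH and POLR2A. Fitted in both directions against DMSO.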

[18] = read-out: Broad substrate specificity ATP-binding cassette transporter ABCG2 (Homo sapiens) (UniProt Q9UNQ0); assay: LTEA_HepaRG_ABCG2: Life Technologies and Expression Analysis (LTEA) Assay for ABC Transporter (ABCG2) using HepaRG (AID 2283465); conditions: mRNA level, 48 h; actives raise or lower the signal
Outline: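 ABCG2 transcript was quantified by TaqMan qRT-PCR against three housekeeping genes in HepaRG cells. Cells were treated in duplicate for 48 h across an 8-point half-log series up to 100 uM, with 0.5% DMSO vehicle. Gain or loss versus DMSO was fit.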

[19] = read-out: ATP-citrate lyase (ACLY), ACLY (gene 47); assay: LTEA_HepaRG_ACLY: Life Technologies and Expression Analysis (LTEA) Assay for ATP-citrate lyase (ACLY) using HepaRG (AID 2283466); conditions: mRNA level, 48 h; actives raise or lower the signal
Outline: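 ACLY mRNA quantified by qRT-PCR on Fluidigm arrays against three housekeeping genes, after 48 h chemical treatment of HepaRG cells (top concentration 100 uM, half-log steps, 0.5% DMSO vehicle). Up- or down-regulation fitted relative to DMSO.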

[20] = read-out: Cyclin D2 (CCND2), CCND2 (gene 894); assay: LTEA_HepaRG_CCND2: Life Technologies and Expression Analysis (LTEA) Assay for Cyclin D2 (CCND2) using HepaRG (AID 2283449); conditions: mRNA level, 48 h; actives raise or lower the signal
Outline: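 CCND2 transcript levels, quantified by qRT-PCR and normalised to three housekeeping genes, were fitted bidirectionally against 0.5% DMSO. HepaRG cultures were dosed 48 h in duplicate with an 8-point half-log series up to 100 uM.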

Measured: AC50

Sequence of Broad substrate specificity ATP-binding cassette transporter ABCG2 (Homo sapiens) (Q9UNQ0 whole entry, looked up): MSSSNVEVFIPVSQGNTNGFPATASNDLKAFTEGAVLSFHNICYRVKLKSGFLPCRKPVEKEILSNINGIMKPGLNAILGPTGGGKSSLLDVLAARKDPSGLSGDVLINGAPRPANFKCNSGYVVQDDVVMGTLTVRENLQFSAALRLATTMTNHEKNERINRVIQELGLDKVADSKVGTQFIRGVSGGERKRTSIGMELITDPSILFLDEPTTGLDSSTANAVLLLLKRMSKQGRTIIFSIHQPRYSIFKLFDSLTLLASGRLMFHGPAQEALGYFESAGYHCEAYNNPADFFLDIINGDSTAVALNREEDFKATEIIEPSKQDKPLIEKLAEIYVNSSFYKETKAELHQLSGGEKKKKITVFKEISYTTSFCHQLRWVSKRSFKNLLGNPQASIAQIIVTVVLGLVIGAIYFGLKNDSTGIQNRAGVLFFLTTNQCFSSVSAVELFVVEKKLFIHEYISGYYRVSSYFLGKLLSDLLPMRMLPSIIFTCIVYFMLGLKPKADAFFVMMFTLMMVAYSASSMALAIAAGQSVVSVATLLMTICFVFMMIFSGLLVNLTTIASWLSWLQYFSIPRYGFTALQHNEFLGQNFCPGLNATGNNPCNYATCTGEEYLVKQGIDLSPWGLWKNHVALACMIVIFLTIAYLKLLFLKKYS
Sequence of Fatty acid synthase (Homo sapiens) (P49327 whole entry, looked up): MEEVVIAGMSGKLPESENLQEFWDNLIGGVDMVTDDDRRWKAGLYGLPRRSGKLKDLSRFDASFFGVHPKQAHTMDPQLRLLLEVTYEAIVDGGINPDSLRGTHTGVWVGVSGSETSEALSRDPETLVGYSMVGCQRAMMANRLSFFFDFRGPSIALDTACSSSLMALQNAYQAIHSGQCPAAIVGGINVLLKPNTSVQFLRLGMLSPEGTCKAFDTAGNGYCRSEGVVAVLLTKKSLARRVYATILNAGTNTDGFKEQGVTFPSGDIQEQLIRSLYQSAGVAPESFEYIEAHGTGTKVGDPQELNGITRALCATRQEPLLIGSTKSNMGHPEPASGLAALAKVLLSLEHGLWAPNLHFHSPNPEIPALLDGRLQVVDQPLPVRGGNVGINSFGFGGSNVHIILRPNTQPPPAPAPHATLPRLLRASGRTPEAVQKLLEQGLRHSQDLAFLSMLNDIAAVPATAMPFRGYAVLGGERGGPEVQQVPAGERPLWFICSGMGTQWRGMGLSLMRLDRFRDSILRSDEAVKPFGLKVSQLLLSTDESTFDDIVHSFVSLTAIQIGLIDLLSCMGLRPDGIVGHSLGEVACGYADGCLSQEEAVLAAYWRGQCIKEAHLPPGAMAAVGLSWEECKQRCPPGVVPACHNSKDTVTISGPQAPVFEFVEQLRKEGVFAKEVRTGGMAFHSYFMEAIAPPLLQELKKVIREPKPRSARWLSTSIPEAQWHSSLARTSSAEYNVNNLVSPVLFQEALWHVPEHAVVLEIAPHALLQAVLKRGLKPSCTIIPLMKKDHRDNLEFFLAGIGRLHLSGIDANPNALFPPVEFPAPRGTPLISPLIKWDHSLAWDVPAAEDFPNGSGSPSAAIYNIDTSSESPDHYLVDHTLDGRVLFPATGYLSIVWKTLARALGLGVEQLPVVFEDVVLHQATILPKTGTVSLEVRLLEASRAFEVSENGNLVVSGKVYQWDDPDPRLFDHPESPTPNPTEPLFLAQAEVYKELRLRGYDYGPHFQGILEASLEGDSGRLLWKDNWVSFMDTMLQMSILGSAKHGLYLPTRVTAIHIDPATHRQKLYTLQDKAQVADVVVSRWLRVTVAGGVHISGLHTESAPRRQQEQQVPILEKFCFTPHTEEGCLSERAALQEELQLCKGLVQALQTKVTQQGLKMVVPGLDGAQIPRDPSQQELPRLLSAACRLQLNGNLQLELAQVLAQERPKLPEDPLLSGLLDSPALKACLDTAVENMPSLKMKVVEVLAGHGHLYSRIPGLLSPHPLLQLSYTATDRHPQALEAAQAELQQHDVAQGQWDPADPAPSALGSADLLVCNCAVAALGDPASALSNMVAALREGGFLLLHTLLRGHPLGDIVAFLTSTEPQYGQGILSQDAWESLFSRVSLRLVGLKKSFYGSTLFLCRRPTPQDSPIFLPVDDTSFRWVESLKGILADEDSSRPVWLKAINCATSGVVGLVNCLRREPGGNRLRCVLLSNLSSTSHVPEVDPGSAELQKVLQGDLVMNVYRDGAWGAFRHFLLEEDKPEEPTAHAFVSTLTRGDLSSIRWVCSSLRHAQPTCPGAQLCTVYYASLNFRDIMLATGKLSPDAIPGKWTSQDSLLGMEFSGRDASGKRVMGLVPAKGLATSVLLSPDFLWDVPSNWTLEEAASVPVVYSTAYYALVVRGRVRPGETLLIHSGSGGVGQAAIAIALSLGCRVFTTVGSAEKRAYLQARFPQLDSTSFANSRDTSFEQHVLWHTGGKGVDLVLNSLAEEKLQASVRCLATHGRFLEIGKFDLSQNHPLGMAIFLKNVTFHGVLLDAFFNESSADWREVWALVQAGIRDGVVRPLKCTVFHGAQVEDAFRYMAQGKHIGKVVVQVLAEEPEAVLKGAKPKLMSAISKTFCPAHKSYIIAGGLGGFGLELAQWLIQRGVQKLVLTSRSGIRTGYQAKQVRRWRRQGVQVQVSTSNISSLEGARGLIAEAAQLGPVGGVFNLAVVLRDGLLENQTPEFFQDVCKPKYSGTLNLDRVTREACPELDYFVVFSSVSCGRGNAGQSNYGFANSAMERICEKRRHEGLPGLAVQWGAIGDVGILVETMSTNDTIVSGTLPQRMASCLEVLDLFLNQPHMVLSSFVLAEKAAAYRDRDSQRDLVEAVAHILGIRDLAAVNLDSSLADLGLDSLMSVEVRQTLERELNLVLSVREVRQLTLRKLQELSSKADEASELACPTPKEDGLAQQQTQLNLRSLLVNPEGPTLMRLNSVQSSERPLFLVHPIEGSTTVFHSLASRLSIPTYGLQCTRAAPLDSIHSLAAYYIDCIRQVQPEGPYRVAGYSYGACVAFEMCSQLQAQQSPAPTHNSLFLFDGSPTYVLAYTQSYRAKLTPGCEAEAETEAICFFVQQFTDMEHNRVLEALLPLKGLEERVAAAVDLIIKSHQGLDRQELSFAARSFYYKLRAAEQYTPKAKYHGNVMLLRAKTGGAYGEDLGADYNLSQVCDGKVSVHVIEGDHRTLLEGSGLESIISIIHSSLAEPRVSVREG

CCC(=O)Nc1ccc(Cl)c(Cl)c1
active: [2] 30.8 µM | [4] 50 µM | [7] 32.1 µM | [10] 2.93 µM | [17] 50 µM
not listed: [20]
inactive: all other assays above

C#CC(C)(C)NC(=O)c1cc(Cl)cc(Cl)c1
active: [2] 0.0239 µM | [7] 33 µM | [13] 50 µM | [17] 27.3 µM
not listed: [10] | [12] | [14]
inactive: all other assays above

CCC(CC)Nc1c([N+](=O)[O-])cc(C)c(C)c1[N+](=O)[O-]
active: [7] 29.8 µM | [18] 60.6 µM | [19] 89.4 µM
not listed: [10] | [12] | [14]
inactive: all other assays above

CCOP(=O)(NC(C)C)Oc1ccc(SC)c(C)c1 (stereo not drawn)
active: [7] 50 µM | [10] 26.2 µM | [16] 5.28 µM
not listed: [14] | [20]
inactive: all other assays above

CN1COCN(Cc2cnc(Cl)s2)C1=N[N+](=O)[O-]
not listed: [10] | [20]
inactive: all other assays above

CC(=NC#N)N(C)Cc1ccc(Cl)nc1
active: [7] 50 µM
not listed: [10] | [12] | [14]
inactive: all other assays above

COc1cccc(C(=O)NN(C(=O)c2cc(C)cc(C)c2)C(C)(C)C)c1C
active: [7] 50 µM | [13] 4.33 µM | [16] 19.5 µM | [17] 8.52 µM | [18] 16.7 µM
not listed: [10] | [12] | [14]
inactive: all other assays above
